# Compounds with a hit are over-represented: about 19% of the library has one in this group of screens.
# SARS PLpro yeast: inhibitors of SARS-CoV papain-like protease in yeast; 330,000 compounds, 0.19% hits; AID 485353; Potency, µM (series often up to 32.9 µM), actives largely listed as activators; S. cerevisiae expressing SARS-CoV PLpro, growth rescue; calls by dose curve; also: nearly all actives have a fitted effect of over 55% in size
# Pf growth 48h: inhibits P. falciparum growth in the first generation, 48 h; P. falciparum luciferase growth in erythrocytes, 48 h; 310,000 compounds, 5.9% hits; Potency, µM (doses to about 28.7 µM), actives largely listed as inhibitors
#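 Luciferase-expressing P. falciparum in infected erythrocytes (2% hematocrit, 0.1% parasitemia final) in RPMI 1640/0.5% Albumax were exposed to compound for 48 hours at 37 C, 5% CO2; growth read as luminescence.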
# AMA1-RON2 inh: AMA1-RON2 (P. falciparum) interaction inhibition | AlphaScreen AMA1-biotinylated RON2 peptide binding | Potency, µM (series often up to 58.2 µM), actives largely listed as inhibitors | 360,000 compounds, 0.2% hits; also: nearly all actives have a fitted effect of over 45% in size
#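 AMA1 (3D7) with his tag at 25 nM final met compounds first, then biotinylated RON2 peptide at 25 nM; detection used donor plus acceptor beads, 10 µg/mL apiece, read by AlphaScreen after 30 min at room temperature.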
# Shiga toxin inh: blocks Shiga toxin action in Vero cells | inhibition, % at 38.7 µM | Vero cells, Shiga toxin protein synthesis inhibition reporter | 290,000 compounds, 9.2% hits; in the data active = inhibition mostly above about 28%, no sharp cut-off; inactive = mostly below about 43%
# CHX counter: affects cycloheximide protein synthesis inhibition readout, counter-screen; cell reporter, cycloheximide protein synthesis inhibition counterscreen; max response, %; 300,000 compounds, 12% hits; AID 2314; in the data active = max response mostly above about 13%, no sharp cut-off; inactive = mostly below about 14%; also: read at 38.3 µM for the half of the compounds with a filed dose
# Pf growth 96h: P. falciparum growth inhibition at 96 hours | P. falciparum luciferase reporter growth, 96 h | 320,000 compounds, 6.9% hits | Potency, µM (top dose mostly 28.7 µM), usual class: inhibitors
#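 Compounds incubated with erythrocytes infected by luciferase-expressing P. falciparum (2% hematocrit, 0.05% parasitemia final) for 96 hours, 37 C in 5% CO2. Growth inhibition scored as decreased luciferase luminescence.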
# Hits are given with their value; . = inactive; ? = inconclusive; / = no result given; + = active, no number; [ ] = remark or other dose. Unless noted, calls follow the shape of the dose curve; as a rule, active = well fitted curve in the direction sought with a large enough effect; inconclusive = small, poorly fitted or top-dose-only effect, or another doubt; inactive = no such curve, though single readings can be large; an effect the other way counts as inactive or inconclusive.
SMILES,SARS PLpro yeast,Pf growth 48h,AMA1-RON2 inh,Shiga toxin inh,CHX counter,Pf growth 96h
CC(C)OCCCNC(=O)C(NS(=O)(=O)c1ccc2c(c1)c(=O)n(C)c(=O)n2C)c1ccccc1 (stereo not drawn),.,?,/,.,.,.
NC(=S)N/N=C/c1ccc(-c2cc(Cl)ccc2Cl)o1,.,/,.,.,.,4.65µM
CCn1c(SCc2c(F)cccc2Cl)nnc1-c1ccco1,.,.,.,34,12,/
COc1cccc(-c2ccc(-c3noc(-c4ccccc4F)n3)c(OC)n2)c1,.,.,.,.,.,.
Cc1c(C)c2c(OCC(=O)N3CCC(C(=O)NCC(C)C)CC3)cc3c(c2oc1=O)CCC(C)(C)O3,.,?,.,.,.,.
CC(=O)n1cc([C@H]2C=C(C(=O)NCc3ccccc3)O[C@@H](OCCCCO)C2)c2ccccc21,.,5.86µM,.,.,.,?
Cc1csc2nc(O)c(C(=O)NCCC3=CCCCC3)c(=O)n12,.,10µM,.,/,/,?
CC/C(=N/NC(=O)c1ccc(Br)o1)c1ccc(Cl)cc1,.,.,.,125.1,39.2,.
Cc1ccc(C2(c3noc(CN4CCC(c5ccncc5)CC4)n3)CCCC2)cc1,.,?,?,.,.,12µM
O=C(COc1coc(CN2CCc3ccccc3C2)cc1=O)Nc1ccc(Cl)cc1,.,?,.,/,/,.
C[C@]12c3[nH]c4cc(-c5ccco5)ccc4c3CCN1C(=O)[C@@H](CC(=O)NCc1ccco1)C[C@@H]2C(=O)N1CCOCC1,.,/,.,/,/,/
NC(=O)Cc1ccc(Nc2nnc(-c3ccccc3)c3ccccc23)cc1,.,.,.,.,10,.
CCOc1ccc(C2/C(=C(\O)c3cccc(OC)c3)C(=O)C(=O)N2c2ccccn2)cc1OC (stereo not drawn),.,.,.,.,.,.
Cc1ccc(S(=O)(=O)N(C)c2ccc(C(=O)NCc3cccnc3)cc2)cc1,.,?,.,.,.,?
CC(NC(=O)C1CCC(C(C)(C)C)CC1)C(c1ccccc1)N1CCOCC1 (stereo not drawn),.,?,.,.,.,10µM
Cn1c(=O)c2cc(S(=O)(=O)NC(C(=O)NC3CCCCC3)c3ccccc3)ccc2n(C)c1=O (stereo not drawn),.,/,.,.,.,.
O=C(O)Cc1ccc(N=Nc2c(O)c(C(=O)O)cc3ccccc23)cc1,.,.,?,132.8,56.0,?
Oc1ccc(-c2csc(Nc3ncccn3)n2)cc1,.,.,.,122.4,39.2,4.15µM
O=C(/C=C/c1ccccc1F)c1cccc([N+](=O)[O-])c1,.,.,.,+,.,.
COc1ccccc1NC(=O)Cn1c(C)nc2c(sc(=S)n2Cc2ccco2)c1=O,.,.,.,.,.,?
Cc1nn(-c2ccc(C(F)(F)F)cn2)c(C)c1Oc1ccccc1O,.,/,.,.,23.2,8.28µM
O=C(COC(=O)c1ccccc1O)NNC(=O)c1ccc(Br)cc1,.,?,.,/,/,.
O=[N+]([O-])c1cc([N+](=O)[O-])c(Oc2cccc(Cl)c2Cl)cc1NN1CCCCC1,.,.,.,.,.,?
O=C(Cc1ncc(C(F)(F)F)cc1Cl)NCCc1ccccn1,.,.,.,.,.,.
NC(=S)NNC(=O)c1cccc(Br)c1,.,.,/,.,.,.
SMILES,SARS PLpro yeast,Pf growth 48h,AMA1-RON2 inh,Shiga toxin inh,CHX counter,Pf growth 96h
O=C(COc1ccc(Cl)cc1)Nc1cc(S(=O)(=O)N2CCCCC2)ccc1N1CCCCC1,.,12µM,.,.,.,2.3µM
Cn1c(SCC(=O)Nc2nccs2)nnc1-c1ccc(S(=O)(=O)N2CCCC2)cc1,.,/,.,.,.,6.57µM
Cc1nc(N2CCN(C(=O)c3ccc(Cl)cc3)CC2)c(C#N)c2c1COC(C)(C)C2,.,.,.,.,.,/
COc1ccc2nc3cc(Cl)ccc3c(Nc3cc(CN4CCCC4)c(O)c(CN4CCCC4)c3)c2n1,.,0.052µM,/,.,.,?
O=C(c1ccco1)N(Cc1ccccc1)c1cccc([N+](=O)[O-])c1,.,?,.,.,.,6.6µM
Cc1ccc(C2C(C(=O)c3cccs3)=C(O)C(=O)N2CCN2CCOCC2)o1 (stereo not drawn),.,.,.,50,24,?
Cc1ccc(S(=O)(=O)N2CCCCC2)cc1C(=O)Nc1ccc(S(=O)(=O)Nc2ncccn2)cc1,.,.,.,.,.,.
O=C(CCSc1ccc(Cl)cc1)N1CCN(c2ccc(O)cc2)CC1,.,.,.,58.9,27.3,.
O=C(Nc1ccc(F)cc1)N1CCN(c2nc3ccccc3s2)CC1,.,?,.,.,.,.
CNCCCC1c2ccccc2C=Cc2ccccc21,.,?,.,.,.,12µM
CC1(C)S[C@@H]2[C@H](NC(=O)Cc3ccccc3)C(=O)N2[C@@H]1C(=O)O,/,.,/,/,/,.
Cc1cc(-c2nnc3n2N=C(c2ccccc2)CS3)n[nH]1,.,.,.,.,.,?
O=C(Nc1cccc(NC(=O)c2ccccc2Cl)c1)c1ccc(F)cc1,.,.,.,.,.,.
CCCn1c(SCC(=O)N2CCCCC2)nnc1C(C)C,.,.,.,43.3,14.7,.
COc1cccc(C2=NO[C@@H]3C(=O)N(c4ccc5c(c4)OCCO5)C(=O)[C@H]23)c1OC,.,.,.,109,66,.
CSc1ncccc1C(=O)Nc1nc2ccc(Oc3ccccc3)cc2s1,.,.,.,55.6,15.1,.
O=C(Nc1nc(-c2ccccn2)cs1)c1ncc(Cl)c(Cl)c1Cl,/,?,?,.,.,13µM
CCC(=O)Nc1ccccc1C(=O)OCC(=O)c1ccccc1,.,.,.,89,20,.
COc1ccccc1OCCCOc1c(Cl)cc(C)cc1Cl,.,.,.,.,15.2,.
CCC/C(=N/Nc1ccc(Cl)cc1)c1cnnc(-c2ccccc2)n1,/,/,.,/,/,/
CCOC(=O)C1CCCN(C(=O)c2cn(CC)c(=O)c3cc(OC)c(OC)cc23)C1 (stereo not drawn),.,.,.,.,.,1µM
CC1=C(C(=O)OCC2CCCO2)C(c2coc3ccccc3c2=O)C2=C(CCCC2=O)N1 (stereo not drawn),.,?,.,.,.,.
CCOC(=O)c1c(C)[nH]c(C)c1C(=O)CSc1nc2ccccc2c(=O)n1-c1ccc(Cl)cc1,.,?,.,.,.,9.3µM
CCOC(=O)CSc1cc(CS(=O)c2ccc(Cl)cc2)nc(-c2ccccc2)n1 (stereo not drawn),.,.,.,.,.,.
COc1ccc(-c2ccc(SCC(=O)NCc3ccco3)nn2)cc1OC,.,.,.,.,.,5.2µM
CCCn1c(SCC(=O)Nc2ccc(S(=O)(=O)N(C)C)cc2)n[nH]c1=O,.,?,.,.,.,?
O=C(c1ccc(S(=O)(=O)N2CCCCC2)cc1)N1CCCC(C(F)(F)F)C1 (stereo not drawn),.,.,.,/,/,.
O=C(NCCNC(=O)c1ccc(-c2ccc(Cl)c(Cl)c2)o1)c1cnccn1,.,.,.,.,.,?
Cc1ccc(S(=O)(=O)N2CCCCC2)cc1,.,/,.,.,.,.
Cc1nn(CC(=O)Nc2cccnc2)c(=O)c2ccccc12,.,.,.,.,.,.

# Source: PubChem (National Center for Advancing Translational Sciences (NCATS))
